Screening data from PubChem.
An excerpt weighted towards active compounds, which were near 2.6% of everything screened.
EBV LMP1 NFkB: reduces LMP1-driven NF-kappaB luciferase signal; AID 504558; inhibition, % at 12.5 µM; 350,000 compounds, 0.69% hits; LMP1-induced NF-kappaB luciferase reporter cells, luminescence; in the data active means inhibition above about 41%; inconclusive means no clear call, values can overlap the other calls;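 further: 0% = neutral control wells and 100% = reference inhibitor control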
aDG glyco up: increases alpha dystroglycan glycosylation | Pro5-aDG cells, alpha-DG glycosylation AlphaScreen (IIH6); 0% Pro5, 100% B10-LARGE cell signal | activation, % at 10 µM | 360,000 compounds, 0.22% hits | AID 624168;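 active means activation of at least 8% versus controls, or a plate z-score of at least 8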;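 further: Pro5 are CHO cells carrying HIG-tagged alpha-DG that lacks glycosylation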
TWEAK-Fn14 inh: inhibitors of TWEAK-Fn14 interaction signaling | TWEAK-stimulated Fn14 reporter cells, luciferase luminescence, 8 h | inhibition, % at 10 µM | 360,000 compounds, 2% hits | AID 1159606; in the data active means inhibition above about 50%
LGR2 antag: Drosophila LGR2 receptor signaling inhibition; HEK293 LGR2, CRE-luciferase, bursicon-stimulated, 4 h; inhibition, % at 9.99 µM; 380,000 compounds, 0.35% hits; AID 720647;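 active means drop in luminescence signal, shown as inhibition above about 50% in the replicate tests, limit read from the data, passing the limit was not always enough; inconclusive means probably only some replicates passing the limit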;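 further: agonist challenge used bursicon conditioned medium at about half maximal strength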
HSP90 inh: HSP90 refolding inhibition in rabbit reticulocyte lysate; luciferase refolding luminescence, 3 h; inhibition, % at 5.6 µM; 290,000 compounds, 0.91% hits; AID 1789;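 active means inhibition above the screen-wide mean plus 3 SD, computed separately per campaign, cut at about 16% in these data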;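 further: 0% = DMSO wells and 100% = 60 µM geldanamycin wells; inhibitors lower the luminescence because luciferase stays unfolded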
TROY signal inh: TROY signaling inhibition | Q293 LMP1-TROYcd NF-kB luciferase reporter, 4 h | inhibition, % at 10 µM | 360,000 compounds, 0.98% hits;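 active means compounds whose plate-normalised and pattern-corrected inhibition of the luciferase reporter signal at the single screening dose is 50% or more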
Active calls of the source: *; ? = inconclusive; nt = no result given.

SMILES | EBV LMP1 NFkB | aDG glyco up | TWEAK-Fn14 inh | LGR2 antag | HSP90 inh | TROY signal inh
COC1=CC(=O)C=C(OC)C1=O | 83* | 0 | 28 | -3 | nt | -14
COc1ccccc1CNc1nc(NCc2ccccc2OC)c2sccc2n1 | nt | 1 | 42 | 31 | nt | 57*
COc1ccc2c3c(n(C)c2c1)[C@@H](CO)N(Cc1ccc2c(c1)OCO2)CC31CN(C(=O)c2ccc3c(c2)OCO3)C1 | nt | nt | nt | 12 | nt | nt
CC(C)NC(=O)Nc1ccc2c(c1)C(=O)N([C@@H](C)CO)C[C@H](C)[C@@H](CN(C)CC1CCCCC1)O2 | nt | nt | nt | 10 | nt | nt
C[C@H](CO)N1C[C@H](C)[C@@H](CN(C)C)Oc2ccc(NC(=O)c3ccncc3)cc2CC1=O | nt | nt | nt | -20 | nt | nt
Cc1cccc(Cn2cnc3c(nnn3Cc3ccc(Cl)cc3)c2=O)c1 | 4 | 0 | 1 | 19 | 4 | 24
COc1cccc(C2CC(c3cccs3)=NN2C(=O)CSC2=NN3CCCC(=O)N=C3S2)c1OC (configuration not stated) | 2 | 0 | -27 | -11 | -2 | -3
CCS(=O)(=O)NCC[C@@H]1CC[C@@H](NC(=O)Nc2cc(Cl)cc(Cl)c2)[C@H](CO)O1 | nt | nt | nt | 19 | nt | nt
C[C@@H]1CN([C@@H](C)CO)C(=O)c2c(c3ccccc3n2C)-c2ccccc2CO[C@H]1CN(C)C(=O)Nc1ccc(-c2ccccc2)cc1 | nt | nt | nt | 6 | nt | nt
O=C(C[C@H]1C=C[C@@H](NS(=O)(=O)c2ccccc2)[C@H](CO)O1)NCc1ccc(Cl)c(Cl)c1 | nt | nt | nt | 2 | nt | nt
CCCCOc1ccc2c(c1)/C(=C(\C(Cl)=C(Cl)Cl)[N+](=O)[O-])N2 | 44* | 0 | -10 | 23 | 0 | 20
COc1ccc(Cl)cc1NC(=O)c1cccc([N+](=O)[O-])c1O | 7 | 0 | 16 | -21 | nt | 56*
O=C(N/N=C/c1ccc2c(c1)OCO2)c1cc(-c2ccc(F)cc2)nc2ccccc12 | 13 | 0 | 6 | -31 | -1 | 13
Cc1cc2c3c(c1)C(C)(c1ccccc1)CC(C)(C)N3C(=O)C21C(C#N)=C(N)OC2=C1C(=O)CC(C)(C)C2 (configuration not stated) | -16 | 0 | 35 | nt | 6 | 18
CCOC(=O)c1c(-c2ccc(C)o2)csc1NC(=O)CN1CCCCC1 | 2 | 0 | 54* | 4 | 3 | 9
COc1ccccc1-c1nc(C(=O)NCC2CCCO2)cc2c1[nH]c1ccccc12 (configuration not stated) | -14 | 0 | 24 | nt | 2 | 3
Cc1ccc(S(=O)(=O)/N=C(/Nc2nc(C)cc(C)n2)N2CCOCC2)cc1 | -8 | 0 | 8 | nt | 2 | 15
Nc1ccc(-c2nc3ccccc3o2)cc1 | -2 | 0 | 18 | -78 | 17* | -42
CC(C)NC(=O)N(C)C[C@@H]1Oc2ccc(NC(=O)Nc3ccc4c(c3)OCO4)cc2C(=O)N([C@H](C)CO)C[C@H]1C | nt | nt | nt | -11 | nt | nt
Cc1ccc(NC(=O)N2CCc3ccccc32)cc1 | -16 | 1 | 65* | nt | 16 | -17
Cc1ccc(S(=O)(=O)N(C)C[C@H]2Oc3ccc(NS(=O)(=O)c4cccs4)cc3CC(=O)N([C@H](C)CO)C[C@@H]2C)cc1 | nt | nt | nt | -14 | nt | nt
CC(=O)c1cccc(NC(=O)CSc2nc(C3CC3)nc3ccccc23)c1 | 7 | 1 | 58* | 14 | 3 | 40
Cc1ccc2[nH]c3c(NCc4ccco4)ncnc3c2c1 | 4 | 4.7* | 44 | nt | -2 | -21
COc1ccc2c(c1)CC/C(=C\c1ccc(OC)c(Cn3cccn3)c1)C2=O | -25 | 0 | 59* | nt | 3 | 44
Cc1ccc(NC(=O)c2cccs2)cc1S(=O)(=O)Nc1cccc(Cl)c1 | -8 | 0 | 60* | 28 | 1 | 39
SMILES | EBV LMP1 NFkB | aDG glyco up | TWEAK-Fn14 inh | LGR2 antag | HSP90 inh | TROY signal inh
COc1ccc(/C=C/C(=O)OCC(=O)NCc2ccco2)cc1OC | 56* | 0 | 17 | -8 | 0 | 13
CSc1nc(N)c2c3c(sc2n1)COC(C(C)C)C3 (configuration not stated) | 4 | 1 | 6 | nt | 0 | 7
Cc1ccccc1S(=O)(=O)N1CC(=O)N2[C@H](CO)[C@@H](c3ccc(C#CCN(C)C)cc3)[C@@H]2C1 | nt | nt | nt | -6 | nt | nt
C[C@H]1CN([C@@H](C)CO)C(=O)c2cc(C#CC3CCCC3)cnc2O[C@@H]1CN(C)S(C)(=O)=O | nt | nt | nt | 13 | nt | nt
COc1ccc(C(=O)Nc2cccc(C(=O)N/N=C/c3ccc(OC)cc3OC)c2)cc1 | 67* | 0 | 22 | -4 | -1 | -26
CCN(CC)c1ccc(N2C(=O)CSC2=S)cc1 | -9 | 0 | 72* | 35 | -2 | -10
O=C(c1ccccc1Cl)N(C(=O)c1ccccc1Cl)c1nccc(-c2cccs2)n1 | 23 | 0 | 77* | nt | 2 | 67*
Cn1c(NCCN2CCOCC2)nc2c1c(=O)n(Cc1cccc(Cl)c1)c(=O)n2C | -1 | 0 | 80* | nt | 0 | nt
COc1cc2c(cc1/C=C/C(=O)O)OC(C)C2 (configuration not stated) | -11 | 0 | 6 | nt | -1 | 11
CC(=O)Nc1cccc(NC(=O)CSc2ncc(-c3ccc(Cl)cc3)n2Cc2ccco2)c1 | 5 | 2 | 81* | nt | 5 | 61*
COc1ccc(NC(=O)N(C)C[C@@H]2Oc3ccc(NC(=O)Nc4ccc(C(F)(F)F)cc4)cc3CC(=O)N([C@@H](C)CO)C[C@H]2C)cc1 | nt | nt | nt | 17 | nt | nt
CCCNC(=O)C[C@@H]1CC[C@H]2[C@H](COc3ccc(NC(=O)c4cccc(C(F)(F)F)c4)cc3C(=O)N2C)O1 | nt | nt | nt | -3 | nt | nt
Cc1cc(OCC(=O)Nc2ccc(N3CCN(C(=O)c4ccco4)CC3)cc2)cc(C)c1Cl | 1 | 0 | 52* | 4 | -1 | 52*
O=C(NCCN1C(=O)S/C(=C\c2ccc(Cl)c(Cl)c2)C1=O)c1ccc2c(c1)C(=O)N(Cc1ccncc1)C2=O | 13 | 0 | 58* | 12 | -3 | -23
Cc1ccc2nccc(C(=O)N3CCCC(N4CCN(c5ccc(F)cc5)CC4)C3)c2c1 (configuration not stated) | 4 | 0 | 7 | 0 | -4 | 76*
COc1ccc(N2CCN(c3ncnc4c3[nH]c3ccccc34)CC2)cc1 | 48* | 6.2* | 77* | nt | -6 | 76*
COC(=O)c1cc(OC)c(OC)cc1NC(=S)NC(=O)c1ccco1 | 6 | 0 | 74* | 13 | -3 | 7
CCNc1ccc(Br)cc(C(=O)/C=C/c2c(Cl)cccc2Cl)c1=O | 61* | 0 | -3 | nt | 7 | 8
CCOc1ccc(-c2nc(CSCC(=O)N3CCN(c4cccc(OC)c4)CC3)c(C)o2)cc1 | 13 | 1 | 59* | 8 | 24* | 53*
Oc1ccccc1C=NNc1nc2ccccc2s1 | -8 | 0 | 57* | -77 | nt | 0
CC(=O)c1cnn(-c2ccccc2)c1C | 0 | 0 | -13 | 0 | -1 | -6
COc1ccc(CCNc2ncnc3[nH]ncc23)cc1OC | 2 | 0 | 26 | nt | 1 | 7
O=C(c1ccc(S(=O)(=O)Cc2ccccc2F)c([N+](=O)[O-])c1)N1CCCCCC1 | -3 | 0 | 37 | 32 | -3 | 28
COc1ccc2cc(CN(CC3CCCO3)C(=O)Nc3ccccc3OC)c(=O)[nH]c2c1 (configuration not stated) | 49* | 0 | 16 | 14 | 1 | -4
CN(C)C(CNC(=O)CSc1nnc(-c2ccco2)o1)c1ccccc1 (configuration not stated) | -10 | 0 | 98* | nt | 2 | 1
COc1ccc(C(=O)Nc2ccccc2C(N)=O)cc1 | -9 | 0 | -16 | -14 | -7 | -45
